Data taken from publication PMC13494018.
A number with no mark means an inactive call. How the calls were made is not given here.

B1: design_615_ab801fab-270b-4f6a-b2b5-83c165df418c_2173_dldesign_0_cycle1_af2pred (protein)
chain: LTPEEKQKLIEEGTELRNKGAALANQAMLAAAAGDKATAKELMAKAKEYFDKAIELYEKAGDEKKAESVKKLKDTLTSAFEAQLAA
B2: design_616_e8336982-fa4d-4d7c-b06f-9007953e1994_26_dldesign_0_cycle1_af2pred (protein)
chain: SLEEAAAQAQALVDQATALGAQDYASASQGIALLAEAAKLVEEAGLPPETAAAIMAAINAALATVSKNAAAFVAA
B3: design_615_ab801fab-270b-4f6a-b2b5-83c165df418c_2317_dldesign_0_cycle1_af2pred (protein)
chain: GAARMAAAGAQAAALAAELPAAVDPMLEGILNPETREAHEAEARAIARALDPENAEELWARVLRAAMGLLLAQGLARA
B4: design_615_ab801fab-270b-4f6a-b2b5-83c165df418c_1933_dldesign_0_cycle1_af2pred (protein)
chain: ALQGALRSAAALLRNAAESEDPESREKLLDVAADLAAYAATLDPAAGAALAAAVEEARREGPEGARRAAELAAALAAA
B5: design_615_ab801fab-270b-4f6a-b2b5-83c165df418c_2496_dldesign_0_cycle1_af2pred (protein)
chain: GEKEELIKKAEEKAAKAKEYEAKAKAAAADPAKAVEYYNKALYLYLEAAKLASKADPELAKKYSDEANKVAKKAIEAAKAA
B6: design_616_e8336982-fa4d-4d7c-b06f-9007953e1994_173_dldesign_0_cycle1_af2pred (protein)
chain: MEEKSKELKKKLEEAKKIAKEDPEKGAELAAEAAKEAAEAGDFGSAGEAIVLIAKMGTPKASRELAEASRYLIAAIRAA
B7: design_616_e8336982-fa4d-4d7c-b06f-9007953e1994_177_dldesign_0_cycle1_af2pred (protein)
chain: AGQATYNAAKAMAKSAAAMYLAGKYEDAEKVYQVAVDLAQSLIADPASKAQGEKALAYAKETYAKAKAEAEKKAA
B8: design_615_ab801fab-270b-4f6a-b2b5-83c165df418c_2088_dldesign_0_cycle1_af2pred (protein)
chain: DTERKLALLQEAIVKLTEALAAYNTDPATGRALAREAAELLKEAGLEEAAELARKAAEDPENGFEYARRALGLVTKAYIELSR
B9: design_615_ab801fab-270b-4f6a-b2b5-83c165df418c_2427_dldesign_0_cycle1_af2pred (protein)
chain: AMEAAKAAAKAAAAAAAAAGLTDLAAEIAAAAKEAEETGIEGANRLMGLAARYAVQHPALNAAMSALIEAAGAYIAEAA
B10: design_615_ab801fab-270b-4f6a-b2b5-83c165df418c_1773_dldesign_0_cycle1_af2pred (protein)
chain: SETAEEARRAVERLKEAAKKLAKAGTPEHAGYAEGLVTTTTALVERLLAAGREEEALRAARRALERAERLLKKALA
B11: design_615_ab801fab-270b-4f6a-b2b5-83c165df418c_1854_dldesign_0_cycle1_af2pred (protein)
chain: LRERAESNLAFAQTALEAAKQAKAAGAPQSLVQGLANIAERAAQLAIEEAAKDPALAPLAEEAKKVAEEAKKVAA
B12: design_615_ab801fab-270b-4f6a-b2b5-83c165df418c_1881_dldesign_0_cycle1_af2pred (protein)
chain: ALAAELAREALRAEAERIAAAKLAEAKAGTPETAQAQAAYLVSLAEEHPETAGIYLGAAAQIHAVLIAKTA
B13: design_615_ab801fab-270b-4f6a-b2b5-83c165df418c_2495_dldesign_0_cycle1_af2pred (protein)
chain: GEAEAKFAEALALLDRAEELAKGGDAAQLAEASALLTQAIELATQVSPEKRAEISRRAAEISKRLLAQLAA
B14: design_615_ab801fab-270b-4f6a-b2b5-83c165df418c_2473_dldesign_0_cycle1_af2pred (protein)
chain: SPEALTAAVRAEGDALLAEAEATAAADPEAGKAAYEAAIRRLLGLAARLLQESPAAAQAALDRAVELAAKLEEL
B15: design_615_ab801fab-270b-4f6a-b2b5-83c165df418c_2359_dldesign_0_cycle1_af2pred (protein)
chain: MEEDVALLRDIARLGRESLERARAGTAAEAERALADFTAAADAAIARLAPGEGAALLAANMRARFAAEMRAVAAAKAA
B16: design_615_ab801fab-270b-4f6a-b2b5-83c165df418c_2322_dldesign_0_cycle1_af2pred (protein)
chain: AQAEVKAKAEKLIEELIKASSEVVAAAAKAGDGESAVEANKAASEAIKKIKAAAKAGDLEAAKKAAEEGMKKLKELKAKVEAK
B17: design_615_ab801fab-270b-4f6a-b2b5-83c165df418c_1818_dldesign_0_cycle1_af2pred (protein)
chain: DPRAAASQALAAATADALLARLGELAGADVADRLRALLAGDAASKAEAARLARALAEEWRARNPAAAAALYGIAVLAESLAA
B18: design_615_ab801fab-270b-4f6a-b2b5-83c165df418c_2413_dldesign_0_cycle1_af2pred (protein)
chain: AAAALAAEALALREKGVAAAKAGRYALARNYFLQALITAGASPATIQAVVRALAAGAADPSTAPAAVAHADATVTAAAAAVAAA
B19: design_616_e8336982-fa4d-4d7c-b06f-9007953e1994_74_dldesign_0_cycle1_af2pred (protein)
chain: EKEAQEKREKAKKLIEEIKKLAKEVAANPAISGMLNQLAKAAETAAANSSPEQGLKNAEKWLEIGKEAAKTAAA

Molecular target: CD276, Q5ZPR3
Sequence (Q5ZPR3 whole entry): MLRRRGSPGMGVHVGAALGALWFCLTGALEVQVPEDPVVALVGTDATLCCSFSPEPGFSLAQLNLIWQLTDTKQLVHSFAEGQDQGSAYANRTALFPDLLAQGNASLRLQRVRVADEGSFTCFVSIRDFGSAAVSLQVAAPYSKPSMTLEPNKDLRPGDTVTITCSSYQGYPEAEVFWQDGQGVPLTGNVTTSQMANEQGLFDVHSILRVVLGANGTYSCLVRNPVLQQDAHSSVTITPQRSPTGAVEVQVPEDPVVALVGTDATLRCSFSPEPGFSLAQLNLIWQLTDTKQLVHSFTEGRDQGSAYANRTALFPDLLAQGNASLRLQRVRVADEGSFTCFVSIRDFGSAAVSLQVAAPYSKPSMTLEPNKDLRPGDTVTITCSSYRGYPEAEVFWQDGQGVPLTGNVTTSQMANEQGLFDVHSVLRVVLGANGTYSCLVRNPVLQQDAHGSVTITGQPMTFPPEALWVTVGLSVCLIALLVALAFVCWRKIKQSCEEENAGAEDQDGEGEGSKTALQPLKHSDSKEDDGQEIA

B1 was tested. Which “binding in a display sort” value did it give?
Its value is “not found”.

B2 was tested. Which “binding in a display sort” value did it give?
Its value is “not found”.

Which “binding in a display sort” value does the source give for B3 here?
The value was “not found”.

Which “binding in a display sort” value does the source give for B4 here?
The value was “not found”.

With B5 as the binder, how does the “binding in a display sort” value read?
The value was “not found”.

How did the “binding in a display sort” value turn out when B6 was run?
Its value is “not found”.

B7 was tested. Which “binding in a display sort” value did it give?
The value was “not found”.

How did the “binding in a display sort” value turn out when B8 was run?
The value was “not found”.

Which “binding in a display sort” value does the source give for B9 here?
The value was “not found”.

How did the “binding in a display sort” value turn out when B10 was run?
The value was “not found”.

How did the “binding in a display sort” value turn out when B11 was run?
Its value is “not found”.

For B12, which “binding in a display sort” value is on record?
Its value is “not found”.

With B13 as the binder, how does the “binding in a display sort” value read?
Its value is “not found”.

Which “binding in a display sort” value does the source give for B14 here?
The value was “not found”.

B15 was tested. Which “binding in a display sort” value did it give?
The value was “not found”.

How did the “binding in a display sort” value turn out when B16 was run?
The value was “not found”.

Which “binding in a display sort” value does the source give for B17 here?
Its value is “not found”.

For B18, which “binding in a display sort” value is on record?
Its value is “not found”.

How did the “binding in a display sort” value turn out when B19 was run?
Its value is “not found”.
